Records with an inconclusive call do not appear. Activity calls are given as the source filed them. Rule for the calls, unless noted: active = hit-call score of the fitted dose curve at least 0.9, where 1 is the maximum; inconclusive = response in the unintended direction; inactive = score below 0.9.
Legend:
[1] = molecular target: Nuclear receptor subfamily 1 group I member 2 (Homo sapiens) (UniProt O75469); experiment: NVS_NR_hPXR: NovaScreen (NVS) Nuclear Receptor Binding Assay for human Pregnane X Receptor (PXR) (AID 2283365);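 note: a drop in FRET signal versus DMSO baseline means the compound binds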
Summary of the method: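 Binding was measured by time-resolved fluorescence resonance energy transfer after a 2 h exposure of extracted human PXR protein without cells. Compounds were first tested at 25 uM in duplicate, with concentration series for actives; DMSO defined baseline.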

[2] = molecular target: Peroxisome proliferator-activated receptor gamma (Homo sapiens) (UniProt P37231); experiment: NVS_NR_hPPARg: NovaScreen (NVS) Nuclear Receptor Binding Assay for human Peroxisome Proliferator-activated Receptor gamma (PPARg) (AID 2283370)
Summary of the method: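 Fluorescence polarization measures competitive binding to extracted PPARg in a cell-free format. Reading is taken at 2 h; activity is signal loss relative to DMSO. Screening at 25 uM in duplicate preceded confirmatory dose series.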

[3] = molecular target: Estrogen receptor (Homo sapiens) (UniProt P03372); experiment: OT_ERa_GFPERaERE_0480: Odyssey Thera (OT) 8-hour HeLa Transcription Induction Assay for Estrogen Receptor (AID 2283381; active = hit-call score of the fitted dose curve at least 0.9, where 1 is the maximum; inactive = score below 0.9)
Summary of the method: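 Fluorescence microscopy with high-content image analysis measures ERE-driven GFP induction in HeLa cells at 8 h post-dose. Increases fitted against DMSO baseline.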

[4] = molecular target: Estrogen receptor (Homo sapiens) (UniProt P03372); experiment: OT_ERa_GFPERaERE_0120: Odyssey Thera (OT) 2-hour HeLa Transcription Induction Assay for Estrogen Receptor (AID 2283382)
Summary of the method: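 Fluorescence-microscopy images of the GFP-ERα/ERE reporter, scored by high-content image algorithms, give the readout. HeLa exposure lasted 2 h, and only signal increase over DMSO was fitted.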

[5] = molecular target: Retinoic acid receptor RXR-alpha (Homo sapiens) (UniProt P19793); experiment: OT_NURR1_NURR1RXRa_0480: Odyssey Thera (OT) 8-hour HEK293T Protein Complementation Assay for Nurr1/retinoid X receptor (RXR) (AID 2283385)
Summary of the method: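 Interaction of Nurr1 with RXRα read as reconstituted reporter fluorescence in a HEK293T fragment-complementation system, 8 h post-treatment; increase over DMSO baseline analysed.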

[6] = molecular target: Retinoic acid receptor RXR-alpha (Homo sapiens) (UniProt P19793); experiment: OT_NURR1_NURR1RXRa_1440: Odyssey Thera (OT) 24-hour HEK293T Protein Complementation Assay for Nurr1/retinoid X receptor (RXR) (AID 2283386)
Summary of the method: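 Gain in fluorescence, fitted relative to DMSO, reflects Nurr1–RXRα association in HEK293T cells after 24 h dosing. Bait and prey are each linked to a reporter-protein fragment that reassembles on interaction.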

[7] = molecular target: Estrogen receptor beta (Homo sapiens) (UniProt Q92731); experiment: OT_ER_ERbERb_1440: Odyssey Thera (OT) 24-hour HEK293T Protein-Complementation Assay for Estrogen Receptor-beta/-beta Homodimer (AID 2283380);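 note: fluorescence gain from ER beta LBD homodimer complementation read by laser scanning cytometry; scored as signal increase over DMSO baseline for both agonists and antagonists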
Summary of the method: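 Fluorescence increase, nuclear for agonists or whole-cell for antagonists, relative to DMSO vehicle, quantified by laser scanning cytometer after fixation and Draq5 staining. Readout from 24 h treatment of HEK293T cells carrying complementation-paired ER beta LBD (aa 310-547).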

[8] = molecular target: Peroxisome proliferator-activated receptor gamma (Homo sapiens) (UniProt P37231); experiment: OT_PPARg_PPARgSRC1_0480: Odyssey Thera (OT) 8-hour Protein-Complementation Assay for Peroxisome Proliferator-activated Receptor Gamma / SRC-1 Co-activator (AID 2283387);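 note: nuclear to cytoplasmic split Venus YFP fluorescence ratio reporting PPARg SRC-1 interaction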
Summary of the method: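 Split-YFP (IFP1/IFP2) PPARg/SRC-1 reporter, HEK293T, 37 °C, 5% CO2; 8 h compound; formaldehyde fix + Draq5; high-content imaging, N/C ratio, ≥350 cells/image, positive direction vs DMSO.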

[9] = molecular target: Peroxisome proliferator-activated receptor gamma (Homo sapiens) (UniProt P37231); experiment: OT_PPARg_PPARgSRC1_1440: Odyssey Thera (OT) 24-hour Protein-Complementation Assay for Peroxisome Proliferator-activated Receptor Gamma/ SRC-1 Co-activator (AID 2283388);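 note: nuclear to cytoplasmic ratio of reconstituted Venus YFP fluorescence in fixed imaged cells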
Summary of the method: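 Transient HEK293T, YFP fragments 1-158/159-239 (mutant IFP1/IFP2) fused to PPARg/SRC-1; 24 h dosing; fix 4% formaldehyde, Draq5; Opera imaging 488/635 nm; N/C ratio, gain vs DMSO.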

[10] = molecular target: mouse Estrogen Receptor alpha (Era), Esr1 (gene 13982) (UniProt P19785); experiment: NVS_NR_mERa: NovaScreen (NVS) Nuclear Receptor Binding Assay for mouse Estrogen Receptor alpha (Era) (AID 2283378);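 note: hit means loss of bound radioligand signal relative to DMSO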
Summary of the method: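 Test chemicals competed against a specific radioligand for binding to cell-free mouse Era. Duplicate wells at 25 uM were read 18 hours later by filter-based radiodetection, with loss of signal against DMSO scored as activity.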

[11] = molecular target: Agonist Androgen Response Element (ARE), AR (gene 367) (UniProt P10275); experiment: OT_AR_ARELUC_AG_1440: Odyssey Thera (OT) 24-hour CHO-K1 Luciferase Assay for Agonist Androgen Response Element (ARE) (AID 2283379)
Summary of the method: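 Readout: luciferase bioluminescence from CHO-K1 ARE-luc cells, measured 24 h post-dosing; agonism = increased mean luminescence vs DMSO controls, fitted in positive direction.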

[12] = molecular target: Bile acid receptor (Homo sapiens) (UniProt Q96RI1); experiment: OT_FXR_FXRSRC1_1440: Odyssey Thera (OT) 24-hour HEK293T Protein-Complementation Assay for Farnesoid X receptor/SRC-1 Co-activator (AID 2283384)
Summary of the method: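 Protein-fragment complementation: FXR and SRC-1 fused to reporter fragments that reassemble on interaction, read by fluorescence intensity. Human HEK293T cells measured 24 h post-dose; positive-direction fit versus DMSO.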

Measured: AC50

Estrogen receptor (Homo sapiens), sequence (P03372 whole entry, looked up): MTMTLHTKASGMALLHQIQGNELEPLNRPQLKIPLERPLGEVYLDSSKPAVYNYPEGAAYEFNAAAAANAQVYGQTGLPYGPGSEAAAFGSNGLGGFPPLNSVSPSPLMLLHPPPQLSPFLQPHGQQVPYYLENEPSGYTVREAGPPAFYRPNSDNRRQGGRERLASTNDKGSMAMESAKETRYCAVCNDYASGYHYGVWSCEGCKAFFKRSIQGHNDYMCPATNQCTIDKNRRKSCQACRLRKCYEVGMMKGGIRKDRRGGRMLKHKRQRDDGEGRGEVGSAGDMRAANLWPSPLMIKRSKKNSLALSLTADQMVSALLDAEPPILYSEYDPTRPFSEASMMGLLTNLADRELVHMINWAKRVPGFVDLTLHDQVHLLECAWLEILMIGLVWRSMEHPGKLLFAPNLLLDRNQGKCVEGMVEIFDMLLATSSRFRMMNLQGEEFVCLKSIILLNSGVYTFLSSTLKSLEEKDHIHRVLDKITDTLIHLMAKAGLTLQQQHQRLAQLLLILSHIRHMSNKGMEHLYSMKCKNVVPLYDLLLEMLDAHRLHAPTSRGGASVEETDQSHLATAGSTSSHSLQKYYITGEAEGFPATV
Nuclear receptor subfamily 1 group I member 2 (Homo sapiens), sequence (O75469 whole entry, looked up): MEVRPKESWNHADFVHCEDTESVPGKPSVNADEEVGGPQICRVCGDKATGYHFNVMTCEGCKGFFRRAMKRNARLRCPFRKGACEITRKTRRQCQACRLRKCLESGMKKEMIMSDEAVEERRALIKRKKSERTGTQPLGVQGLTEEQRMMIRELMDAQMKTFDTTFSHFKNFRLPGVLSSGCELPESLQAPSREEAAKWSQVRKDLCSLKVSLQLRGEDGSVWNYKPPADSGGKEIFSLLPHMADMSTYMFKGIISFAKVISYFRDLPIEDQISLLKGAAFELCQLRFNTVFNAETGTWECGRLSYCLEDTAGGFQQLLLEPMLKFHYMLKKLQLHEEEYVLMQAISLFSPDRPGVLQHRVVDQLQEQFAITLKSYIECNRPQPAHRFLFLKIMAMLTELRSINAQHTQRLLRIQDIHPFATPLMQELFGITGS
Estrogen receptor beta (Homo sapiens), sequence (Q92731 whole entry, looked up, the tested form may be a part): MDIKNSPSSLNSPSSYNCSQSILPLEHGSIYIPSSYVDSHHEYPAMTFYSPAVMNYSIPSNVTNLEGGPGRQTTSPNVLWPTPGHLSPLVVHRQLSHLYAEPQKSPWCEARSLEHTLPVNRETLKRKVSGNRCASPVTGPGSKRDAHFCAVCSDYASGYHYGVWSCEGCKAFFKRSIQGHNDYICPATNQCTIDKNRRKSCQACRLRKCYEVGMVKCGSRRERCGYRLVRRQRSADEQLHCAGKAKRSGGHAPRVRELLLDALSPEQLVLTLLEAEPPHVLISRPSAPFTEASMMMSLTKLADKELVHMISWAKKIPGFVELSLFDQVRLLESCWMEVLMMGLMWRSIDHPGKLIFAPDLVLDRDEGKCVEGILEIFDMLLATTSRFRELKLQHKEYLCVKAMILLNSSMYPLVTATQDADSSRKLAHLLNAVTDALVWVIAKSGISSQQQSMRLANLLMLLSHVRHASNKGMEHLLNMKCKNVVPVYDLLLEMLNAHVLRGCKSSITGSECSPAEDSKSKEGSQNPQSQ
Retinoic acid receptor RXR-alpha (Homo sapiens), sequence (P19793 whole entry, looked up, the tested form may be a part): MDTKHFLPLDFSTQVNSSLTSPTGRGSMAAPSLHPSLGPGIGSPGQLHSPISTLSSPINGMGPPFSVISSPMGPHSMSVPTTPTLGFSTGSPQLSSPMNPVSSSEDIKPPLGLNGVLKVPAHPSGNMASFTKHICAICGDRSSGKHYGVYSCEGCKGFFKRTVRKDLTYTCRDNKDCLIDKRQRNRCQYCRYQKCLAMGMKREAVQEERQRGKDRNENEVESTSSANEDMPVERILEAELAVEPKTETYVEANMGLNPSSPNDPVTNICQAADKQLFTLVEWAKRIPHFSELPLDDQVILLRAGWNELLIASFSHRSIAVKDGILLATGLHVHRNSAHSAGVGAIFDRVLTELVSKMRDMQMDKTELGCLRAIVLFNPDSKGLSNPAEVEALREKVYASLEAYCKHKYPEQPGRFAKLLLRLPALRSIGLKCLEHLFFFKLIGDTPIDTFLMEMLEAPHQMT
mouse Estrogen Receptor alpha (Era), Esr1 (gene 13982), sequence (P19785 whole entry, looked up): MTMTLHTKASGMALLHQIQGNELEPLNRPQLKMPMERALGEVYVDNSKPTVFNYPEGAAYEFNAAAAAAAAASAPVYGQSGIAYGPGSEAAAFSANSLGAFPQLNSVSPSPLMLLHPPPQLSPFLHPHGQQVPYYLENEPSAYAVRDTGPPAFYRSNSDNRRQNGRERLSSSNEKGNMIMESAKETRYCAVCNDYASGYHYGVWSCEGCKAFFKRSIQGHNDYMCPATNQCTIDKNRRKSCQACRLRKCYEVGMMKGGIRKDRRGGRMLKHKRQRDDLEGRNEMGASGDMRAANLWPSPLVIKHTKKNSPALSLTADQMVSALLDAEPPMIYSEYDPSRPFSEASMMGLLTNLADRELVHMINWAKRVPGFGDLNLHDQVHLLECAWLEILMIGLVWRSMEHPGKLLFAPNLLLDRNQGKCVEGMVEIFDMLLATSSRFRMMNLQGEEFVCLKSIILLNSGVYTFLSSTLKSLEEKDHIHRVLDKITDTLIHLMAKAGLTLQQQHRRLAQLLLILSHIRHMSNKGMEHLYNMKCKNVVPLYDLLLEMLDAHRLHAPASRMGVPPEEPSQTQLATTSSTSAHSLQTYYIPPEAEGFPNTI
Peroxisome proliferator-activated receptor gamma (Homo sapiens), sequence (P37231 whole entry, looked up, the tested form may be a part): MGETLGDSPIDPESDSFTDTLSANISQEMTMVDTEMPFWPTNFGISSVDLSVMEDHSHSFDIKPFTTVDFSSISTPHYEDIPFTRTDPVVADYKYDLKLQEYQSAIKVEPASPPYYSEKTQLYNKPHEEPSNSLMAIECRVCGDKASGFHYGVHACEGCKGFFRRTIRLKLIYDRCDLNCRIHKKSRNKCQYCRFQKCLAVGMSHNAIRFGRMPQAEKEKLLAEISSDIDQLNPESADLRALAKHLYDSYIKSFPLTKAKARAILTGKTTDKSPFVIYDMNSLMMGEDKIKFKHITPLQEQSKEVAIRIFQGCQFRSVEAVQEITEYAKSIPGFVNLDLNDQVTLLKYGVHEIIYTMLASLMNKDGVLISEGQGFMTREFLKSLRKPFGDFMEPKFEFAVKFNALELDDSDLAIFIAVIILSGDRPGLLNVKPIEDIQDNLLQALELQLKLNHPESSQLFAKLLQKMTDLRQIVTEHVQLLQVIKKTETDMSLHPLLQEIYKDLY
Agonist Androgen Response Element (ARE), AR (gene 367), sequence (P10275 whole entry, looked up): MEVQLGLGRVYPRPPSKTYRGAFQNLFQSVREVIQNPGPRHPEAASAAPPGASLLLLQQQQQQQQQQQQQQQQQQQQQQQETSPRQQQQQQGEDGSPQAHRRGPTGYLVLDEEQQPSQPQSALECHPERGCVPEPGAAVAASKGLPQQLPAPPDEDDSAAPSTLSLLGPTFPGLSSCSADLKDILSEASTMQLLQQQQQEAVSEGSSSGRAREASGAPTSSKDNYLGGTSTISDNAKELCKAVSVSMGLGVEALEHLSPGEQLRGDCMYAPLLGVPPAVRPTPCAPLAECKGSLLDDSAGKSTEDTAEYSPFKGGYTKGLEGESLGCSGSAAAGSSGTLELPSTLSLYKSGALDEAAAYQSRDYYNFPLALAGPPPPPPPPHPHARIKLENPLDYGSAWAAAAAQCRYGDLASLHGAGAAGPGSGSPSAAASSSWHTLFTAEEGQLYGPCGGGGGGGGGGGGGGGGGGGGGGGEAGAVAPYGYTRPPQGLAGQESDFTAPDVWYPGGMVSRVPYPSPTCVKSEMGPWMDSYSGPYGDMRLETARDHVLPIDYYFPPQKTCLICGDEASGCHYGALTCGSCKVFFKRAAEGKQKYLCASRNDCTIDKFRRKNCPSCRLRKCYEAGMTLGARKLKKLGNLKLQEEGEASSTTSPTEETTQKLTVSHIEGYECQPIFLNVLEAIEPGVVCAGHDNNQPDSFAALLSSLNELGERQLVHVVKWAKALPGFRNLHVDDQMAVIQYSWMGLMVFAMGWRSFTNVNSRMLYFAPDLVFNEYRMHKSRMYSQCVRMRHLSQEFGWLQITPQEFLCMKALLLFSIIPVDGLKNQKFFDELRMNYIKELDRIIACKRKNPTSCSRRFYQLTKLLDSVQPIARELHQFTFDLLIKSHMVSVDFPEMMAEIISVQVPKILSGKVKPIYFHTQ
Bile acid receptor (Homo sapiens), sequence (Q96RI1 whole entry, looked up, the tested form may be a part): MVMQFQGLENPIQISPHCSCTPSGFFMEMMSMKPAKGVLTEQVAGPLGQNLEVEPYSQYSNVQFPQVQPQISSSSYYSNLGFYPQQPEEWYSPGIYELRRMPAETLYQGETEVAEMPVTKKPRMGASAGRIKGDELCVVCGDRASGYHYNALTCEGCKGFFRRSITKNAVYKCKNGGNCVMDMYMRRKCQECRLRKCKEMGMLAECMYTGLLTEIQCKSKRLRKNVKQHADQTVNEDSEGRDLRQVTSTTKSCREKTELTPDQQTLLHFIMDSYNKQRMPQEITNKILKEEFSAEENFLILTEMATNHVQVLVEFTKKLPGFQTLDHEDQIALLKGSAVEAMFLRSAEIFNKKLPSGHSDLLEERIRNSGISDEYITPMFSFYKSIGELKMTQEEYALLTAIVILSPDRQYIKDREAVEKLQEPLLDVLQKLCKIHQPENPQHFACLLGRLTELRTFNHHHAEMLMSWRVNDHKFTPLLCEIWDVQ

CC1=CCC(=C(C)C)CC1
inactive: [1] | [2] | [3] | [4] | [5]
active: [6] 77.4 µM

CC(C)C(=O)c1ccccc1
inactive: [1] | [7] | [3] | [4] | [5] | [6] | [8] | [9]

O=C(O)C1=NN(c2ccc(S(=O)(=O)O)cc2)C(=O)C1
inactive: [1] | [3] | [4] | [5] | [6] | [8] | [9]

CCC(C)(C)C1CCC(=O)CC1
inactive: [1] | [10] | [11] | [3] | [4] | [6] | [8] | [9]

CC(=O)OC/C=C(C)/C=C/C=C(C)/C=C/C1=C(C)CCCC1(C)C
active: [1] 2.21 µM
inactive: [7] | [3] | [4] | [6] | [8] | [9]

CN(C)C
inactive: [1] | [7] | [3] | [4] | [8] | [9]

CCNC(=S)NCC
inactive: [1] | [10] | [7] | [3] | [4] | [5] | [6] | [8] | [9]

CC(C)(C)c1ccc(S)cc1
inactive: [2] | [7] | [3] | [4] | [8] | [9]
active: [10] 10.6 µM

CCOCC(C)O (stereo unspecified)
active: [10] 35 µM
inactive: [7] | [3] | [4] | [12] | [5] | [6] | [8] | [9]

CCCO[Si](OCCC)(OCCC)OCCC
inactive: [2] | [7] | [3] | [4] | [8] | [9]

C1CCCNCC1
inactive: [2] | [7] | [3] | [4] | [5] | [6] | [8] | [9]

CC(C)CCCC(C)(C)O
inactive: [2] | [7] | [3] | [4] | [6] | [8] | [9]

FC(F)(F)c1ccc(Cl)c(Cl)c1
inactive: [10] | [11] | [7] | [3] | [4] | [6] | [8] | [9]
